Among the data in PubChem BioAssay (NCI) are growth values, retold here.

Each structure is given as a SMILES string. Values joined by “and” are separate entries in the source; they are usually repeats but may differ in a detail not shown here. Equal values may be shown once. This is part of a sample that, as a whole, favours compounds with a hit. Of some 83,000 tested, about 20% had one in any assay.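 Each cell line was grown in a 96-well plate and treated with one concentration of compound for 48 hours. Values below 10 were considered active.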 Values without a mark were called inactive. Active and inactive are the calls of the source.

The experiment has as its system HCT-15 colon. The experiment can be described thus: NCI-60 one-dose screen, 48 h (100 = growth as untreated, 0 = no growth, -100 = all killed). The following applies: 10 µM unless noted.
Regarding `c1ccc2c(c1)O[As](O[As]1Oc3ccccc3O1)O2`, the growth is 29.9%.
Consider `COc1cc2c(cc1OC)[C@@H]1C(=O)c3ccc4c(c3O[C@@H]1CO2)C[C@H](C(C)C)O4`, for which the growth is 79.1%.
Under `CC(=O)Cc1ccc2c(c1)OCO2` stands 113%; under `CCN(CC)CCn1c(=O)n(C)c2ccccc21`, 114%; under `CC(=O)c1cccc(S(=O)(=O)F)c1`, 96.3%.
Consider `COc1cc2c(c(OC)c1OC)-c1ccc(O)cc1[C@@H](NC(C)=O)CC2`, for which the growth was 4.26% (active) and 6.32% (active).
Under `Cc1c2ccncc2c(C)c2c1[nH]c1ccccc12` stands -40.3% (active).
Consider `NC(=O)Oc1cc(OC(N)=O)cc(N(CCCl)CCCl)c1`, for which the growth was 68.9%.
In the case of `Nc1cccnc1`, the growth is 111%.
On to `C/C=C(/C)C(=O)O[C@H]1CC[C@@]2(C)[C@@H]3CC[C@H]4[C@]5(O)C[C@H](O)[C@@]6(O)[C@@H](CN7C[C@@H](C)CC[C@H]7[C@@]6(C)O)[C@]5(O)C[C@@]42O[C@@]13O`, for which the growth was 98.4%.
Consider `C[C@]12CCC(=O)C[C@@H]1CC[C@@H]1[C@@H]2CC[C@]2(C)[C@@H](OC(=O)N(CCCl)N=O)CC[C@@H]12`, for which the growth is 27.9%.
Under `CC1(C)N=C(N)N=C(N)N1c1ccc(CCC(=O)Nc2ccc(S(=O)(=O)F)cc2)cc1` stands 46.2%.
For the compound `Cc1c(C)c(N)c(C)c(C)c1N`, the growth is 34.8%.
Consider `Cc1ccc(C(=O)O[C@H](C(=O)O)[C@H](OC(=O)c2ccc(C)cc2)C(=O)O)cc1`, for which the growth is 101%.
For `O=S(=O)(F)c1cccc(Cl)c1C[P+](c1ccccc1)(c1ccccc1)c1ccccc1`, the growth was 91.7%.
Turning to `CN1CCC2(CC1)C(C#N)C(=O)NC(=O)C2C#N` (configuration not stated), the growth was 98.4%.
Take `COc1ccc(N)cc1N`: the growth was 102%.
As to `Cc1cc(NC(=O)NCCCOc2ccc(N3C(N)=NC(N)=NC3(C)C)cc2Cl)ccc1S(=O)(=O)F`, the growth was 90.2%.
For the compound `O=[N+]([O-])c1cc(Cl)c(Cl)c([N+](=O)[O-])c1Cl`, the growth was -18.5% (active).
Under `O=C1c2ccccc2C(=O)N1N1CC1c1ccccc1` (configuration not stated) stands 101%; under `CC1(C)CN=C(NN=C(/C=C/c2ccc(C(F)(F)F)cc2)/C=C/c2ccc(C(F)(F)F)cc2)NC1`, -72% (active).
With `C#COc1cccc(Nc2ncnc3cc(NC(=O)CF)ccc23)c1`, the growth is 28.6% [6.25 µM].
Under `COc1ccc(/C=C(/C)[N+](=O)[O-])cc1OC` stands -25.4% (active) and -17.4% (active).
Under `Cc1cc[n+](CCc2ccccc2)cc1` stands 109% and 106%.
Under `CC1=C(C)C(=O)O[C@@H]([C@](C)(O)[C@]2(O)CC[C@@]3(O)[C@@H]4C[C@H]5O[C@]56CC=CC(=O)[C@]6(C)[C@H]4CC[C@]23C)C1` stands -1.03% (active).
As to `CC(Oc1ccc(-c2ccccc2)cc1)C(=O)O` (configuration not stated), the growth was 108%.
For the compound `O=S1(=O)OCCO1`, the growth is 99%.
Turning to `COc1c(O)cc2c(c1OC)-c1ccc(SC)c(=O)cc1C(NC(C)=O)CC2` (configuration not stated), the growth was -40.6% (active).
As for `Nc1nc(=S)nc(N)[nH]1`, the growth is 101%.
Take `O=Cc1cn(Cc2ccccc2)c2ccccc12`: the growth is 106%.
Regarding `O=C(O)C(O)c1ccc(Cl)cc1` (configuration not stated), the growth was 102%.
The figure for `C[C@H](O)CCC(=O)c1ccoc1` is 110%; for `c1ccc2c(c1)sc1ccccc12` it is 103%; for `O=C1CN2CCC1CC2` it is 97%.
The figure for `Cn1cc(C(=O)C[n+]2ccccc2)c2ccccc21` is 110%; for `Cc1cc(C(C)(C)C)ccc1O` it is 109%; for `N#CC(C#N)=Cc1cccc(F)c1` it is 105%.
